In the supplement of paper PMC10849652:
The full data set covers some 8,800 targets. This sample favours those with a hit. About 0.5% of all pairs of compound and target were hits.

How the values were obtained:
Experiment in all cases: log2 fold change, soluble protein after heating vs DMSO (PISA); higher = thermal stabilisation; K562 lysate, 10 uM; active = over 0.2 and 3.5 SD of the protein, either way, in both replicates (recomputed)
[1] = compound: Cc1cn(-c2cc(NC(=O)c3ccc(C)c(Nc4nccc(-c5cccnc5)n4)c3)cc(C(F)(F)F)c2)cn1 [nilotinib]
Summary of the method: (§1)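 Pellets of K562 cells were dounce-homogenised in PBS pH 7.4 with 1 mM MgCl2, and the crude extract was held at 1 mg/mL protein for a 30 min treatment with 10 μM compound. Aliquots were heated for 3 min over 48°C-58°C and pooled before NP-40 was added to 0.5% at 4°C. The supernatant from 21,000xg for 90 min was quantified by TMTpro 16plex LC-MS/MS with channel sums equalised. Values are reported from duplicates as log-two fold change in thermal stability relative to solvent controls.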

[2] = compound: Cc1nc(Nc2n[nH]c3c2CN(C(=O)N[C@H](CN(C)C)c2ccccc2)C3(C)C)c2sccc2n1
Summary of the method: as §1

[3] = compound: Cc1nc(Nc2ncc(C(=O)Nc3c(C)cccc3Cl)s2)cc(N2CCN(CCO)CC2)n1 [dasatinib]
Summary of the method: as §1

[4] = compound: Cc1ncc(-c2ccnc(Nc3ccc(S(C)(=O)=O)cc3)n2)n1C(C)C
Summary of the method: as §1

[5] = compound: Cn1cc(-c2ccc3c(c2)CCN3C(=O)Cc2cccc(C(F)(F)F)c2)c2c(N)ncnc21
Summary of the method: as §1

[6] = compound: Cn1cc(CNCC2CCN(c3ncc(C(=O)NO)cn3)CC2)c2ccccc21 [quisinostat]
Summary of the method: as §1

[7] = compound: Cn1cncc1[C@@](N)(c1ccc(Cl)cc1)c1ccc2c(c1)c(-c1cccc(Cl)c1)cc(=O)n2C [tipifarnib]
Summary of the method: as §1

[8] = compound: NC(=O)Nc1cc(-c2cccc(F)c2)sc1C(=O)N[C@H]1CCCNC1
Summary of the method: as §1

[9] = compound: NC(=O)c1cnc(N[C@@H]2CCCC[C@@H]2N)nc1Nc1cccc(-n2nccn2)c1
Summary of the method: as §1

[10] = compound: NC1(c2ccc(-c3nc4ccn5c(=O)[nH]nc5c4cc3-c3ccccc3)cc2)CCC1
Summary of the method: as §1

Measured: log2 fold change

GCDH (UniProt Q92947)
UniProt Q92947, sequence (Q92947 whole entry, looked up): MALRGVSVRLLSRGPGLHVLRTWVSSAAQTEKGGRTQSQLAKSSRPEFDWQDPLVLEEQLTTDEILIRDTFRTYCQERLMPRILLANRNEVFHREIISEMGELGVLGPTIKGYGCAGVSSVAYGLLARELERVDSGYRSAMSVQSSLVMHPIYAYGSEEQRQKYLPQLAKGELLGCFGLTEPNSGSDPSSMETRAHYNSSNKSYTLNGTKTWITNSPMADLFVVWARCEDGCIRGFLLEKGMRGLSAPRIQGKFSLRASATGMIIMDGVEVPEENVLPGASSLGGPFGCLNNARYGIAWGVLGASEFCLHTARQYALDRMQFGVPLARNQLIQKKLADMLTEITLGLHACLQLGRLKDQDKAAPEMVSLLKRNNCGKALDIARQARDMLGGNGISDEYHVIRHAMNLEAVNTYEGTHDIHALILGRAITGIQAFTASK
inactive: [1] -0.018 | [2] -0.129 | [3] 0.024 | [4] -0.033 | [5] -0.022 | [6] -0.05 | [7] -0.018 | [8] -0.07 | [9] -0.021 | [10] -0.044

GEMIN4 (UniProt P57678)
inactive: [1] -0.001 | [2] -0.014 | [3] -0.047 | [4] -0.001 | [5] 0.101 | [6] -0.056 | [7] 0.006 | [8] 0.077 | [9] -0.001 | [10] -0.097

EEF1AKMT4 (UniProt P0DPD7)
inactive: [1] -0.01 | [2] -0.064 | [3] -0.051 | [4] 0.04 | [5] -0.109 | [6] 0.075 | [7] 0.004 | [8] 0.105 | [9] 0.096 | [10] -0.064

FHOD1 (UniProt Q9Y613)
UniProt Q9Y613, sequence (Q9Y613 whole entry, looked up): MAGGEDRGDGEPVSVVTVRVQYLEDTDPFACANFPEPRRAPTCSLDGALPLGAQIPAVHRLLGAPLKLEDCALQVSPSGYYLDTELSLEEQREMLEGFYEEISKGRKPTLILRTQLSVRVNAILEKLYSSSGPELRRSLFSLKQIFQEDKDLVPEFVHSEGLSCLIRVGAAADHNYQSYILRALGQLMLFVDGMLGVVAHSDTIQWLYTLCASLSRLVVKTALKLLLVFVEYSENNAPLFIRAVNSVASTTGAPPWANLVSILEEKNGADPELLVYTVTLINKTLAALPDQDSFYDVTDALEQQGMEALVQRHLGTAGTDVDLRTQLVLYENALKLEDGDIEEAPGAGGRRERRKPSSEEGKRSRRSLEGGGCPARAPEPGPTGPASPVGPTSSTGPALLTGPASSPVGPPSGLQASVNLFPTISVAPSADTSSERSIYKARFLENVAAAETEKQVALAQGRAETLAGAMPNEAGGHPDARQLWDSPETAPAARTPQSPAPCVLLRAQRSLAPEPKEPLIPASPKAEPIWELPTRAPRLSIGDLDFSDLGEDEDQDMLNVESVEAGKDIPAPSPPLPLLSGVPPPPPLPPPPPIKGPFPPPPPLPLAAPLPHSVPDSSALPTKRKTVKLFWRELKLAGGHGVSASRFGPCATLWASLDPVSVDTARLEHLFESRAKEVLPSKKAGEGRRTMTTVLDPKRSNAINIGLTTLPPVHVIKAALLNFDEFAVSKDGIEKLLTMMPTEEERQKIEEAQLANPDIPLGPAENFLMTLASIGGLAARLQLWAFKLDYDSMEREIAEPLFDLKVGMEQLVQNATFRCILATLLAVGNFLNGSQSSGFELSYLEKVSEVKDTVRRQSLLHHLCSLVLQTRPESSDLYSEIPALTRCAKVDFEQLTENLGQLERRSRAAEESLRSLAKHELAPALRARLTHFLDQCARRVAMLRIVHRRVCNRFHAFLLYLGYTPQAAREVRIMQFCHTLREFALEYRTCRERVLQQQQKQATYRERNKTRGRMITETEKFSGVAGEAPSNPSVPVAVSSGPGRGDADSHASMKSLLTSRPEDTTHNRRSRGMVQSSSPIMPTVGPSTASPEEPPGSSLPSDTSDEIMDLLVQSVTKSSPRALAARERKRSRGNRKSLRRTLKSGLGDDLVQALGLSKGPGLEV
inactive: [1] 0.005 | [2] 0.017 | [3] -0.05 | [4] -0.007 | [5] 0.002 | [6] 0.017 | [7] -0.017 | [8] 0.039 | [9] 0.014 | [10] 0.023

FTSJ3 (UniProt Q8IY81)
UniProt Q8IY81, sequence (Q8IY81 whole entry, looked up): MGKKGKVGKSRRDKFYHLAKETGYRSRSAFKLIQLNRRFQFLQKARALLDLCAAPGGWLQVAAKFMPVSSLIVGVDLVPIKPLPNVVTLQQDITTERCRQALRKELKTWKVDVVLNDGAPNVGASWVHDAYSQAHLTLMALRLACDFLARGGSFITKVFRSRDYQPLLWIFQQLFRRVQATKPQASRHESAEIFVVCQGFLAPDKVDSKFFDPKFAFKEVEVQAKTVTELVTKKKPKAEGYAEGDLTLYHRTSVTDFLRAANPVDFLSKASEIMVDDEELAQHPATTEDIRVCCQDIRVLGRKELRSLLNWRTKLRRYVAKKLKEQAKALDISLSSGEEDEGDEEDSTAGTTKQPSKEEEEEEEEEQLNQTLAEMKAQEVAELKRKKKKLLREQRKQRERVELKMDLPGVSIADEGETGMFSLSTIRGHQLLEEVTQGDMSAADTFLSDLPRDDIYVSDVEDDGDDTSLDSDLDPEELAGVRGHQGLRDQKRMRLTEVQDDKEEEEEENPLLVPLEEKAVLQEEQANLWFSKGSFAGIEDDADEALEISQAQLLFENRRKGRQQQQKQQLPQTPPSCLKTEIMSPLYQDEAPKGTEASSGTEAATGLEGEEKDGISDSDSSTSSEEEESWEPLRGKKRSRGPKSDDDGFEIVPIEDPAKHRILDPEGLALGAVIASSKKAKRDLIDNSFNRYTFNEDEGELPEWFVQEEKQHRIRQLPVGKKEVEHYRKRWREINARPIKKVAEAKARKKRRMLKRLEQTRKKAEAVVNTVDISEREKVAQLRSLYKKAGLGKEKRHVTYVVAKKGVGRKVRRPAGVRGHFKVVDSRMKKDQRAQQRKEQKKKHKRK
inactive: [1] 0.001 | [2] -0.025 | [3] 0.021 | [4] 0.016 | [5] -0.001 | [6] 0.066 | [7] -0.046 | [8] 0.047 | [9] 0.033 | [10] -0.015

EIF2B3 (UniProt Q9NR50)
UniProt Q9NR50, sequence (Q9NR50 whole entry, looked up): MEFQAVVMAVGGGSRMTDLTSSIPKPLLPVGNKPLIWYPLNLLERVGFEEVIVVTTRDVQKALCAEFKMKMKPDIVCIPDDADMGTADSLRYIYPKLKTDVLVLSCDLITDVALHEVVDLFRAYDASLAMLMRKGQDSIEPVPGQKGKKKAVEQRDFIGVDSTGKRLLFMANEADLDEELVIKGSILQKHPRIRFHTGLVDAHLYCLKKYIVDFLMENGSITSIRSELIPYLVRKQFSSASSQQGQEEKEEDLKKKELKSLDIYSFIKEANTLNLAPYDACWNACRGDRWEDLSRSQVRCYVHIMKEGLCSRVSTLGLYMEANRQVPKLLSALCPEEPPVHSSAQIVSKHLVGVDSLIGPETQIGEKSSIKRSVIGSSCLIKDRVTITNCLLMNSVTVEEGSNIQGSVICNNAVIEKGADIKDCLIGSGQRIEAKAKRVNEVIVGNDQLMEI
inactive: [1] 0.001 | [2] 0.001 | [3] -0.049 | [4] 0.009 | [5] -0.024 | [6] -0.036 | [7] -0.013 | [8] 0.022 | [9] -0.008 | [10] -0.009

EIF2AK2 (UniProt P19525)
inactive: [1] -0.014 | [2] 0.043 | [3] 0.122 | [4] 0.01 | [5] 0.056 | [6] -0.087 | [7] -0.032 | [8] 0.045 | [9] -0.013 | [10] -0.054

GBF1 (UniProt Q92538)
inactive: [1] -0.021 | [2] 0.02 | [3] -0.088 | [4] 0.027 | [5] 0.021 | [6] -0.04 | [7] -0.003 | [8] 0.054 | [9] 0.018 | [10] -0.034

ETFRF1 (UniProt Q6IPR1)
UniProt Q6IPR1, sequence (Q6IPR1 whole entry, looked up): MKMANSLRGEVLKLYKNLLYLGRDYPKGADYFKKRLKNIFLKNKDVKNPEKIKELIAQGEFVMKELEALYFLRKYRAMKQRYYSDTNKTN
inactive: [1] -0.038 | [2] 0.032 | [3] -0.01 | [4] -0.02 | [5] 0.062 | [6] 0.088 | [7] 0.117 | [8] -0.028 | [9] 0.071 | [10] 0.046

FMNL2 isoform 3 (UniProt Q96PY5)
inactive: [1] -0.1 | [2] -0.087 | [3] 0.101 | [4] -0.018 | [5] -0.028 | [6] -0.1 | [7] -0.012 | [8] -0.047 | [9] 0.002 | [10] -0.021

FBLL1 (UniProt A6NHQ2)
inactive: [1] 0.006 | [2] -0.015 | [3] -0.048 | [4] -0.101 | [5] 0 | [6] -0.07 | [7] -0.009 | [8] 0.026 | [9] -0.037 | [10] 0

EAPP (UniProt Q56P03)
inactive: [1] 0.039 | [2] 0.018 | [3] 0.024 | [4] -0.095 | [5] -0.001 | [6] 0.017 | [7] 0.002 | [8] 0.021 | [9] 0.038 | [10] -0.045

EXOC3 (UniProt O60645)
UniProt O60645, sequence (O60645 whole entry, looked up): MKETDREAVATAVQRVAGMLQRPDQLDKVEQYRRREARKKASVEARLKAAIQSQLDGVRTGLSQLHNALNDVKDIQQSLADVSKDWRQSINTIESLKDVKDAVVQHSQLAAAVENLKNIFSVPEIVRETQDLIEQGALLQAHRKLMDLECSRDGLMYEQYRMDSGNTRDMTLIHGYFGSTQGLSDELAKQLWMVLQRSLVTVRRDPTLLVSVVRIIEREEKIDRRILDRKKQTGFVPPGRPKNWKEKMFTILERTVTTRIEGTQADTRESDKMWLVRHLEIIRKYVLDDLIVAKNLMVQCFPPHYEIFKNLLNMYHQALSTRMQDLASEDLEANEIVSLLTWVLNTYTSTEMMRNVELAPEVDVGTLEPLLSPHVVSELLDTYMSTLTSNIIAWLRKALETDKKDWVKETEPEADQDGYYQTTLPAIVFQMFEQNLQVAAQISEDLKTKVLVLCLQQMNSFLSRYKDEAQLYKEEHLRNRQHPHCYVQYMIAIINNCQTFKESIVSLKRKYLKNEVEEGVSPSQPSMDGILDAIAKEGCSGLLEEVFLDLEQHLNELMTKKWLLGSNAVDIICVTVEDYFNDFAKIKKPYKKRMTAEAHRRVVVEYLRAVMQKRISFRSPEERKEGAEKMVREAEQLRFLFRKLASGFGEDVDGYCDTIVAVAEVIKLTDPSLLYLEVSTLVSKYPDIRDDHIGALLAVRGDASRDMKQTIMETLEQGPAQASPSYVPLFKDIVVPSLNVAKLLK
inactive: [1] -0.013 | [2] 0.012 | [3] -0.06 | [4] 0.039 | [5] 0.021 | [6] -0.115 | [7] -0.018 | [8] 0.063 | [9] 0.005 | [10] -0.005

GIPC3 (UniProt Q8TF64)
UniProt Q8TF64, sequence (Q8TF64 whole entry, looked up): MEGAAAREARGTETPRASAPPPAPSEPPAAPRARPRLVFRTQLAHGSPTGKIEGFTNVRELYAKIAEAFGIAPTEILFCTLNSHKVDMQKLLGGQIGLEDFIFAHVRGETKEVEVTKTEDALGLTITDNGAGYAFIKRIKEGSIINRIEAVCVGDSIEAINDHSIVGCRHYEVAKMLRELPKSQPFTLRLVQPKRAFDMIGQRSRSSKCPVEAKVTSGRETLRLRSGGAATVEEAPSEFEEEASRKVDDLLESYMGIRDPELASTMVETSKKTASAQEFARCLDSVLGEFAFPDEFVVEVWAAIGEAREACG
inactive: [1] 0.183 | [3] -0.071 | [4] 0.097 | [5] -0.009 | [6] -0.309 | [7] -0.067 | [8] 0.134 | [9] 0.045 | [10] 0.016
active: [2] -0.602

GGT7 (UniProt Q9UJ14)
inactive: [1] -0.061 | [2] -0.023 | [3] -0.083 | [4] 0.014 | [5] -0.012 | [6] 0.092 | [7] -0.008 | [8] 0.071 | [9] 0.007 | [10] 0.02

EXOC2 (UniProt Q96KP1)
inactive: [1] 0.009 | [2] 0.018 | [3] -0.041 | [4] -0.009 | [5] 0.022 | [6] -0.088 | [7] -0.022 | [8] 0.062 | [9] -0.003 | [10] -0.029

ENO2 (UniProt P09104)
inactive: [1] 0.006 | [2] 0.017 | [3] 0.036 | [4] 0.025 | [5] 0 | [6] -0.03 | [7] -0.021 | [8] 0.001 | [9] -0.043 | [10] 0.003

EIF2D (UniProt P41214)
UniProt P41214, sequence (P41214 whole entry, looked up): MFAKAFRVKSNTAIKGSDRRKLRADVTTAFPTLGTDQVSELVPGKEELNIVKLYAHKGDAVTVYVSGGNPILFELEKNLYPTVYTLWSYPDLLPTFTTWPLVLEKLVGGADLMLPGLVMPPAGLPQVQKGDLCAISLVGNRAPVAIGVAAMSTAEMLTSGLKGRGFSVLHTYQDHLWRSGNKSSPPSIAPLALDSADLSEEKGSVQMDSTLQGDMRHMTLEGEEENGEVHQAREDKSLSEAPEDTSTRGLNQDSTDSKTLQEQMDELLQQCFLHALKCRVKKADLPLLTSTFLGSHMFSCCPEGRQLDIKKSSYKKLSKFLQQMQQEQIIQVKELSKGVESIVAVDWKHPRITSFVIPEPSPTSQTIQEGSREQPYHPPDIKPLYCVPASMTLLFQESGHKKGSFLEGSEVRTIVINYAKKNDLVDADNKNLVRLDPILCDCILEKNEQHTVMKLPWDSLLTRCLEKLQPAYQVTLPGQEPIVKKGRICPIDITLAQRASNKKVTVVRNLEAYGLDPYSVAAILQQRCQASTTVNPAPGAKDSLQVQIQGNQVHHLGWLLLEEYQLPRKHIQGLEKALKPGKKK
inactive: [1] -0.034 | [2] 0.028 | [3] -0.027 | [4] -0.009 | [5] 0.002 | [6] -0.064 | [7] 0.024 | [8] 0.04 | [9] 0.008 | [10] -0.041

ERAL1 (UniProt O75616)
inactive: [1] 0 | [2] -0.001 | [3] 0.01 | [4] 0.003 | [5] 0.018 | [6] -0.078 | [7] -0.027 | [8] 0.083 | [9] -0.052 | [10] 0.008

EXOC1 (UniProt Q9NV70)
inactive: [1] -0.005 | [2] 0.013 | [3] -0.067 | [4] 0.013 | [5] 0.097 | [6] 0.024 | [7] 0.005 | [8] 0.024 | [9] 0.012 | [10] -0.032

FECH isoform 2 (UniProt P22830)
inactive: [1] 0.796 | [2] 0 | [3] 0.353 | [4] 0.364 | [5] 0.009 | [6] 0.333 | [7] -0.007 | [8] -0.013 | [9] 0.139 | [10] 0.053

EEFSEC (UniProt P57772)
inactive: [1] 0.004 | [2] 0.01 | [3] -0.067 | [4] -0.03 | [5] 0.007 | [6] -0.043 | [7] -0.003 | [8] 0.052 | [9] 0 | [10] -0.019

EXTL2 (UniProt Q9UBQ6)
UniProt Q9UBQ6, sequence (Q9UBQ6 whole entry, looked up): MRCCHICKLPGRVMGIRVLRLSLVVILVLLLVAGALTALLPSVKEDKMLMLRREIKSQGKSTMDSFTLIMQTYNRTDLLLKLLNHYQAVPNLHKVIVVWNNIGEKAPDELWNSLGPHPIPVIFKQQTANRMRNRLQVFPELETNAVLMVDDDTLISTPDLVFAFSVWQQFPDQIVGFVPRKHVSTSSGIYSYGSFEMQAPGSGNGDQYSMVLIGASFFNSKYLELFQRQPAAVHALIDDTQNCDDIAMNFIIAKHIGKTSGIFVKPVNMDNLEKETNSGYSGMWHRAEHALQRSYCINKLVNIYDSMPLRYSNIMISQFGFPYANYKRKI
inactive: [1] 0.07 | [2] -0.085 | [3] 0.127 | [4] 0.081 | [5] 0.13 | [6] -0.146 | [7] 0.017 | [8] 0.035 | [9] -0.068 | [10] 0.003

EXOC4 (UniProt Q96A65)
inactive: [1] 0.015 | [2] -0.012 | [3] -0.083 | [4] 0.015 | [5] 0.072 | [6] -0.009 | [7] -0.036 | [8] 0.053 | [9] 0.013 | [10] -0.068

EPRS (UniProt P07814)
inactive: [1] 0.005 | [2] -0.002 | [3] -0.039 | [4] -0.01 | [5] 0.039 | [6] 0 | [7] 0.011 | [8] 0.039 | [9] 0.002 | [10] -0.026
